Compound activity (PubChem BioAssay)
ATXN viability: cell viability loss in ATXN counter-screen | S2 cells (HEK-293 line with an ATXN2-luciferase reporter) viability, CellTiter-Fluor protease fluorescence, 24 h | Potency, µM (series often up to 56.7 µM), actives largely listed as cytotoxic | 400,000 compounds, 0.49% hits; note: nearly all actives have a fitted effect of over 40% in size
HepG2 tox: counter-screen for TGF-b inhibitors: cytotoxicity in HepG2 cells. HepG2 CAGA-GFP viability, ATP luminescence, 18 h. Potency, µM (series often up to 46.1 µM), actives largely listed as cytotoxic. 410,000 compounds, 0.76% hits
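CellTiter-Glo luminescence gave cytotoxicity after 18 hours at 37 degrees C. The cells were HepG2 CAGA-GFP in 1% FBS DMEM, stimulated with 500 pg/mL TGF-beta after compound addition. %Activity was normalised to no-cell wells (complete cell-killing) and DMSO (no toxicity), and curves were fitted and classified.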
Nrf2 block: Nrf2 pathway inhibition. A549 ARE-Fluc reporter, luciferase luminescence, 18-24 h. Potency, µM (highest dose often 46 µM), most hits filed as inhibitors. AID 504444. 360,000 compounds, 2.1% hits; note: nearly all actives have a fitted effect of over 60% in size
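Reporter: ARE-Fluc in A549. Exposure: 18-24 h, 37 °C, 5% CO2, 5% FBS OPTI-MEM. Readouts: fluorescent cytotoxicity (CellTiter-Fluor), then luminescent Nrf2 signal after BugLite.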
TGFb inhibitor: blocks TGF-b signaling | HepG2 CAGA-GFP TGF-b/SMAD3 reporter, GFP fluorescence, 18 h; TGF-beta stimulated, 500 pg/mL final | Potency, µM (highest dose often 46.1 µM), most hits filed as inhibitors | 410,000 compounds, 1.2% hits | AID 588855; note: nearly all actives have a fitted effect of over 65% in size
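Per well, imaged GFP fluorescence of HEPG2 CAGA-GFP cells gives the signal; cells get compound, then TGF-beta (500 pg/mL final), 18 h at 37 degrees C; %Activity versus -TGF-beta and +DMSO controls.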
A549 viability: kills or reduces viability of A549 cells in Nrf2 counter-screen; AID 504648; A549 ARE-Fluc cells, CellTiter-Fluor viability, 18-24 h; 390,000 compounds, 0.16% hits; Potency, µM (doses to about 46 µM), hits mostly inhibitors
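Cytotoxicity counterscreen: CellTiter-Fluor fluorescence was measured in A549 ARE_Fluc cells after 18-24 h of compound exposure in a concentration series. The subsequent BugLite luminescent read reports ARE-luciferase activity.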
ATXN2 expr inh: ATXN2 expression inhibition | HEK-293 ATXN2-luciferase reporter, luminescence, 24 h | Potency, µM (titrated, usually from 57 µM), usual class: inhibitors | 360,000 compounds, 0.72% hits | AID 1745845; note: nearly all actives have a fitted effect of over 55% in size
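ATXN2-luciferase reporter cells (luciferase flanked by upstream and downstream ATXN2 gene portions) were treated 24 h at 37 °C with compounds at up to 57 uM. SteadyGlo luminescence gave expression; GF-AFC fluorescence gave viability.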
Large screens that a line does not name were inactive. In the library only some 3.8% were active in any assay of this set; here they are far more common. Calls come from the whole dose curve; as a rule, active = well fitted curve in the direction sought with a large enough effect; inconclusive = small, poorly fitted or top-dose-only effect, or another doubt; inactive = no such curve, though single readings can be large; an effect the other way counts as inactive or inconclusive.

COc1ccc(CC(N)c2csc(NC(=O)Nc3cc(OC)ccc3OC)n2)cc1 (centres undefined)	ATXN viability inconclusive, TGFb inhibitor inconclusive, ATXN2 expr inh inconclusive (no result: Nrf2 block, A549 viability)
CCOc1ccc(-n2c(C)nc3cc(C(=O)NCCC4=CCCCC4)ccc32)cc1	TGFb inhibitor 18µM (no result: Nrf2 block)
O=C(COC(=O)c1ncc(Cl)c(Cl)c1Cl)Nc1ccc(Cl)cn1	HepG2 tox 1.41µM
O=C(N/N=C/c1ccccc1O)c1cccc(C(F)(F)F)c1	ATXN viability inconclusive, Nrf2 block inconclusive, TGFb inhibitor inconclusive, ATXN2 expr inh 3.16µM
Cc1cccc(N(C)S(=O)(=O)c2nnc(NC(=O)c3ccco3)s2)c1	ATXN viability inconclusive (no result: ATXN2 expr inh)
CCc1ccccc1N1C(=O)N(Cc2ccccc2C)c2ccccc2S1(=O)=O	none (no result: Nrf2 block)
CSc1ccc(/C=C(\C#N)C(=O)Nc2cccc(C)c2)cc1	none
CCOC(=O)c1c(NC(=O)CN2C(=O)NC3(CCCCC3C)C2=O)sc(C)c1CC (centres undefined)	ATXN viability inconclusive, Nrf2 block inconclusive, TGFb inhibitor inconclusive
CC(=O)C1=C(C)OC(N)=C(C#N)C1c1cccc([N+](=O)[O-])c1 (centres undefined)	none
Cc1c(Cl)cccc1NS(=O)(=O)c1ccc(-c2cnc(C3CC3)o2)cc1	ATXN viability inconclusive, TGFb inhibitor 2.82µM (no result: Nrf2 block)
Cc1ccc(CNC(=O)c2nc(S(=O)(=O)Cc3ccc(C)cc3)ncc2Cl)cc1	Nrf2 block 12µM, TGFb inhibitor inconclusive
Cc1cc(C)c(OCC(=O)N(Cc2cccc(F)c2)Cc2ccco2)c(C)c1	HepG2 tox 11µM, Nrf2 block inconclusive (no result: ATXN viability, ATXN2 expr inh)
Clc1ccc(-n2ncc3c(N4CCCCCC4)ncnc32)cc1	Nrf2 block inconclusive
CCCCN(CC)CCNC(=O)c1cc2c(=O)n(C)c3ccccc3c2s1	HepG2 tox 12.6µM, TGFb inhibitor inconclusive
CCOC(=O)c1ccc(NC(=S)N(CCCN2CCCCC2)Cc2ccco2)cc1	TGFb inhibitor 0.63µM
Cc1[nH]c2ccccc2c1/C=N/NC(=O)c1cccc(S(=O)(=O)Nc2cccc(C(F)(F)F)c2)c1	TGFb inhibitor 10µM (no result: ATXN2 expr inh)
COc1ccc(-c2csc(NC(=O)CCNC(=O)c3ccco3)n2)cc1	none (no result: Nrf2 block, A549 viability, ATXN2 expr inh)
CN1C(=O)c2ccccc2Sc2ccc(NC(=O)COc3ccc(Cl)cc3)cc21	ATXN viability inconclusive, TGFb inhibitor 2.8µM (no result: Nrf2 block)
O=C(CCN1C(=O)/C(=C\c2ccccc2F)SC1=S)N1CCCCC1	ATXN viability 20µM, ATXN2 expr inh inconclusive
COc1ccc(CC(N)c2csc(NC(=O)Nc3ccccc3-c3ccccc3)n2)cc1 (centres undefined)	HepG2 tox 15.8µM, TGFb inhibitor inconclusive, ATXN2 expr inh inconclusive (no result: ATXN viability, Nrf2 block, A549 viability)
CCCc1cc(C(=O)Nc2c(C)nn(Cc3ccc(C)cc3)c2C)no1	Nrf2 block inconclusive
Cc1cc(N2CCN(c3ccccc3)CC2)n2ncnc2n1	ATXN viability inconclusive, Nrf2 block 21µM
Cc1ccc(S(=O)(=O)NCC2CCC(C(=O)NCCCN3CCCC3=O)CC2)cc1 (centres undefined)	none
CCN(CC)S(=O)(=O)c1cccc(-c2nnc(SCCCC(=O)c3ccc(F)cc3)o2)c1	Nrf2 block 23µM (no result: ATXN viability, ATXN2 expr inh)
FC(F)(F)c1ccc(N2CCN(c3cc(-c4ccccc4)nc4ncnn34)CC2)nc1	Nrf2 block 15µM, TGFb inhibitor inconclusive, A549 viability inconclusive, ATXN2 expr inh inconclusive
C[N+]1(CC(=O)c2ccc(Br)cc2)CCOCC1	none (no result: ATXN viability, Nrf2 block, A549 viability, ATXN2 expr inh)
COc1ccc2c(c1)C=C(CN1CCC(CO)(CCc3ccccc3)CC1)CO2	none
O=C(OC1CO[C@H]2O[C@@H]1[C@H](OC(=O)c1ccccc1)[C@H]2OC(=O)c1ccccc1)c1ccccc1 (some centres undefined)	none
CCCC[n+]1ccn(-c2nc3ccccc3nc2[N-]S(=O)(=O)c2ccc(Br)cc2)c1	none
CN(C)C(=O)CCc1ccc2c3c([nH]c2c1)[C@]1(CCC2CCCC2)[C@@H](C(=O)N2CCOCC2)C[C@H](CC(=O)NCc2cccc(C(F)(F)F)c2)C(=O)N1CC3	Nrf2 block inconclusive, TGFb inhibitor 11µM, ATXN2 expr inh inconclusive (no result: ATXN viability)
CC1CC(C)CN(S(=O)(=O)c2ccc(C(=O)NCc3ccc4c(c3)OCO4)cc2)C1 (centres undefined)	Nrf2 block 10.3µM
O=C(CNC(=O)N1CC(=O)Nc2ccccc21)NCCc1cccc(F)c1	none
Cc1cc(OCCCCOc2ccc(S(N)(=O)=O)c(C)c2)ccc1S(N)(=O)=O	Nrf2 block 12µM, TGFb inhibitor inconclusive (no result: ATXN2 expr inh)
O=C(COc1ccccc1)Nc1ccc(C(=O)OCc2cc(=O)n3nc(C4CC4)sc3n2)cc1	none (no result: Nrf2 block)
COc1ccc(C(=O)Nc2ccc(OCc3cc(=O)n4ccccc4n3)cc2)cc1	none (no result: ATXN viability, Nrf2 block, ATXN2 expr inh)
O=C(O)c1cccc(Nc2nc(-c3ccccc3)nc3ccccc23)c1	none
COc1ccc2cc(C(=O)C3CCCN(C(=O)/C=C/c4ccccn4)C3)ccc2c1 (centres undefined)	HepG2 tox 13µM
O=C(Nc1scc(-c2ccc(Br)cc2)c1C(=O)O)c1ccccc1F	Nrf2 block 10.3µM
C(=C\c1ccccc1)/CN1CCN(C(c2ccccc2)c2nnnn2C2CCCCC2)CC1 (centres undefined)	none (no result: Nrf2 block, A549 viability)
O=c1ccnc(Sc2ncccc2[N+](=O)[O-])[nH]1	none (no result: Nrf2 block)
CCCOc1ccc(C(=O)C(CN2CCOCC2)c2ccccc2)cc1 (centres undefined)	ATXN viability inconclusive, TGFb inhibitor 16µM, ATXN2 expr inh 20µM
Cc1ccc(C)c(C(=O)CCC(=O)NNC(=O)c2cccs2)c1	none
CCN1C(=O)/C(=C2\C=Cc3cc(C)ccc3N2CC)OC1=S	none
O=C(NCc1cccc(Br)c1)c1ccc(-n2cnc3cccnc32)cc1	Nrf2 block inconclusive (no result: ATXN viability, ATXN2 expr inh)
Cc1nn(C(C)(C)C)c(OC(=O)c2c(F)cccc2F)c1Sc1ccccc1	A549 viability inconclusive
Cc1ccc2c(=O)cc(C(=O)Nc3c(C(=O)c4ccccc4)oc4ccccc34)oc2c1C	none
CCOc1ccc(S(=O)(=O)NCCc2cn3ccccc3n2)cc1	Nrf2 block inconclusive
